Test results taken from article PMC5540273 (PLoS ONE, 2017).

tested on: LYN; conditions: concentration: 1 μM, replicates: in singlicate; n = 1
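Further: KINOMEscan kinase panel screen.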

Row | SMILES | %Inh
1 | Nc1n[nH]c2cnc(-c3ccccc3)cc12 [SB-642124] | 3%
2 | COc1cccc(C2=C(Nc3ccc(Cl)c(C(=O)O)c3)C(=O)NC2=O)c1 [SB-390769] | 8%
3 | Cn1cc(-c2ccc3c(c2)CCN3C(=O)Cc2cccc(Cl)c2)c2c(N)ncnc21 [GSK2606590] | 15%
4 | COc1cccc(-c2ccc3c(NC(=O)C4CC4)n[nH]c3n2)c1 [SB-710903] | 1%
5 | Cc1ccc(C(=O)N2CC[C@@H](O)C2)cc1-n1c(C)cc(OCc2ccc(F)cc2F)c(Br)c1=O | 74%
6 | O=c1[nH]cc(-c2ccc(N3CCOCC3)cc2)c2sc(-c3cn[nH]c3)cc12 [GSK2276055] | 0%
7 | COc1cc(Nc2ncc3c(C)nc(-c4cc5ccccc5[nH]4)n3n2)cc(OC)c1OC [GW869516] | 26%
8 | O=C(Nc1cccc(-c2nn3ccccc3c2-c2ccnc(Nc3cccc(F)c3)n2)c1)c1c(F)ccc(F)c1Cl [GSK357952] | 83%
9 | CSc1cccc2c(-c3ccncn3)c(-c3ccc(F)cc3)nn12 [GW514786] | 0%
10 | COc1cc(Nc2nccc(-c3c(-c4cccc(NC(=O)c5c(F)cccc5F)c4)nn4ncccc34)n2)cc(OC)c1OC [GSK327238] | 99.3%
11 | Cc1ccc(S(=O)(=O)Nc2ccc(Nc3nccc(Nc4cccc5[nH]ncc45)n3)cc2)cc1 [GSK581271] | 0%
12 | O=C(Nc1cccc(-c2nn3ncccc3c2-c2ccnc(Nc3ccccc3)n2)c1)c1c(F)cccc1F [GSK198271] | 99.4%
13 | Cl.c1ccc(-c2ccc3c(Nc4ccc5[nH]ncc5c4)ccnc3c2)nc1 [GW440137] | 31%
14 | CN(C)S(=O)(=O)c1cc(-c2ccc3nccc(-c4cccc(S(N)(=O)=O)c4)c3c2)cnc1N [GSK1669921] | 0%
15 | COc1ccc(CNC(=O)NC2CCN(c3ccnc(Nc4ccc(F)cc4)n3)CC2)cc1 [GSK1379788] | 0%
16 | Cl.Cl.NCC(C(=O)Nc1cc(Br)c(-c2ccnc3[nH]ccc23)s1)c1ccccc1 (stereo not drawn) [GSK1269851] | 0%
17 | CCS(=O)(=O)c1ccc(OC)c(Nc2nccc(-c3c(-c4cccc(NC(=O)c5c(F)cccc5F)c4)nn4ncccc34)n2)c1 [GSK326180] | 30%

Row | SMILES | %Inh
18 | Fc1ccc(-c2ncn(C3CCNCC3)c2-c2ccnc(Oc3ccc(-c4ccccc4)cc3)n2)cc1 [SB-245391] | 9%
19 | CN(c1ccc(NC(=O)Nc2cc(C(F)(F)F)ccc2F)cc1)c1ccnc(Nc2ccc(S(N)(=O)=O)cc2)n1 [GW809893] | 96.4%
20 | Cc1ccc(F)c(C(=O)Nc2cccc(-c3nn4ccccc4c3-c3ccnc(Nc4cccc(F)c4)n3)c2)c1F [GSK361061] | 73%
21 | CC(C)(C)c1ccc2nccc(Nc3cccc(O)c3)c2c1 [GW856795] | 22%
22 | O=C(Nc1n[nH]c2cc(-c3ccoc3)ccc12)C1CC1 [SB-738481] | 11%
23 | CCn1c(-c2nonc2N)nc2c(C#CC(C)(C)O)nc(OC[C@H](N)c3ccccc3)cc21 [GSK943949] | 1%
24 | Cl.c1ccc(-c2ccc3c(Nc4ccc5[nH]ccc5c4)ccnc3c2)nc1 [GW440138] | 47%
25 | Cn1cc(-c2[nH]c3cc(NC(=O)[C@H](N)C4CCCCC4)cc4c3c2C=NNC4=O)cn1 | 76%
26 | C[C@@H]1CC[C@@H](C(=O)Nc2ccccc2)CN1c1cc(-c2ccc3c(N)n[nH]c3c2)nc(N)n1 [GSK2286062] | 0%
27 | Nc1ncc(-c2cccnc2)c2scc(-c3ccc4c(c3)CCN4C(=O)Cc3ccccc3)c12 [GSK683281] | 45%
28 | CC(=O)Nc1nc2cnc(Nc3cc(NC(=O)c4cccc(C5(C#N)CC5)c4Cl)ccc3C)nc2s1 | 79%
29 | CCc1ccc(-c2ccc3c(c2)-c2c(cnn2C)S(=O)(=O)N3C)cc1 | 0%
30 | COCCOCCOc1cc2ncc3c4ccc(C#N)cc4[nH]c3c2cc1OC | 31%
31 | Cc1ccc(C(=O)Nc2ccc(Nc3ccnc4cc(-c5nccs5)ccc34)cc2O)cc1.Cl [GW494702] | 65%
32 | COc1cc(Nc2nccc(N3CCC(NC(=O)c4cc5ccccc5s4)C3)n2)cc(OC)c1OC (stereo not drawn) [GSK1379760] | 31%
33 | Cl.NC(=O)c1cccc(Nc2nccc(Nc3ccc(Oc4c(Cl)cccc4Cl)c(Cl)c3)n2)c1 [GW659009] | 34%
